# Measured values from PubChem BioAssay.
# Activity calls are given as the source filed them.
# Experiments:
# [1] = binders of probe aFSTL3 on microarray, primary screen, stem cell growth factor project, biochemical, small-molecule microarray, fluorescence 635/667 (AID 1064); conditions: higher = more signal;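 also: measures binding of the biotinylated anti-FSTL3 antibody to printed compounds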
# [2] = binders from COS7 lysate, DM2A8 probe, primary screen, torsin A project, cell lysate, small-molecule microarray, fluorescence 635/667 (AID 1065); conditions: higher = more signal, COS7 lysate expressing mutant human TOR1A
# [3] = binders of probe aFGF2 on microarray, primary screen, stem cell growth factor project, biochemical, small-molecule microarray, fluorescence 635/667 (AID 1067); conditions: higher = more signal;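 also: measures binding of biotinylated aFGF2 protein to printed compounds on slides; z-score merges feature fluorescence and signal-to-noise across triplicate slides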
# [4] = binders of probe aFGF10 on microarray, primary screen, stem cell growth factor project, biochemical, small-molecule microarray, fluorescence 635/667 (AID 1071); conditions: higher = more signal;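 also: score merges 667 nm spot intensity and signal to noise from triplicate slides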
# [5] = target: Neurogenic locus notch homolog protein 2 (Homo sapiens) (UniProt Q04721); test: Notch2 binders on small-molecule microarrays, primary screen, biochemical, small-molecule microarray, 635 nm fluorescence, stem cell growth factors (AID 1073); conditions: Notch2 binding, higher = more signal
# [6] = target: Pro-neuregulin-1, membrane-bound isoform (Homo sapiens) (UniProt Q02297); test: NRG1 binders on small-molecule microarrays, primary screen, psychiatric disease protein project, biochemical, small-molecule microarray, fluorescence 635/667 (AID 1075); conditions: NRG1 binding, 635 nm fluorescence, higher = more signal;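 also: score combines 667 nm spot fluorescence with signal to noise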
# [7] = tested on: Neuregulin-1 EGF-like domain; test: binders of neuregulin-1 EGF-like domain, primary screen, biochemical, small-molecule microarray, 635 nm fluorescence (AID 1081); conditions: small-molecule microarray binding, higher = more signal;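 also: binding of the protein to compounds printed on small-molecule microarray slides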
# [8] = FRG1 promoter luciferase signal modulators, primary screen, FRG1 inhibition for FSHD, cell-based, C2C12 myotubes, firefly/Renilla luciferase, luminescence (AID 1084); conditions: higher = more signal, called active from +8 up or from −8 down
# [9] = binders of probe aFST on microarray, primary screen, stem cell growth factor project, biochemical, small-molecule microarray, fluorescence 635/667 (AID 1086); conditions: higher = more signal;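 also: score merges 667 nm fluorescence with signal-to-noise of each printed compound spot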
# [10] = binders of probe aHhip on microarray, primary screen, stem cell growth factor project, biochemical, small-molecule microarray, fluorescence 635/667 (AID 1087); conditions: higher = more signal;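 also: score merges spot fluorescence at 667nm with spot signal to noise ratio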
# [11] = tested on: PRMT1 (protein arginine N-methyltransferase 1); test: PRMT1 binders on small-molecule microarrays, primary screen, biochemical, small-molecule microarray, 635 nm fluorescence (AID 1088); conditions: small-molecule microarray binding, higher = more signal;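 also: binding of Prmt1 protein to compounds spotted on small-molecule microarray slides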
# [12] = yeast growth modulation, basal conditions, primary screen, YJM789 clinical isolate, OD600, 24 h (AID 1089);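 also: growth of clinical yeast isolate S. cerevisiae YJM 789 seeded 1000 cells per well; test concentration not given here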; conditions: S. cerevisiae YJM789 growth, higher = more signal, called active from +8 up or from −8 down
# [13] = fission yeast growth modulation, primary screen, strain 972, OD600, 24 h, no modulator (AID 1090);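 also: basal condition with compound alone and no growth modifier present; test concentration not given here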; conditions: S. pombe 972 growth, higher = more signal, called active from +8 up or from −8 down
# [14] = S. cerevisiae growth modulation with rapamycin, primary screen, strain BY4716, OD600, 96 h (AID 1091); conditions: higher = more signal, called active from +8 up or from −8 down; also: test concentration not given here
# [15] = target: Torsin-1A-interacting protein 2 (Homo sapiens) (UniProt Q8NFQ8); test: LULL1 binders on small-molecule microarray, primary screen, cell lysate, human LULL1 lysate, 635/667 nm fluorescence (AID 1092); conditions: hLULL1 lysate binding, 635 nm fluorescence, higher = more signal;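 also: probe is lysate of COS7 cells overexpressing human LULL1; score merges per-feature 667 nm fluorescence with signal-to-noise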
# [16] = E. coli growth modulation, two-sided OD650, primary screen, E. coli filamentation project, strain DRC41, 24 h (AID 1093); conditions: OD650, 24 h, higher = more signal, called active from +8 up or from −8 down;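 also: MC1000 strain lacking acrAB efflux and sulA so SOS filamentation is blocked; test concentration not given here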
# [17] = small-molecule microarray binders of probe aLefty2, primary screen, biochemical, biotinylated probe, 635/667 nm fluorescence (AID 1094); conditions: higher = more signal;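 also: score merges spot fluorescence near 667 nm with spot signal-to-noise ratio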
# [18] = tested on: Noggin (protein binding on small-molecule microarray); test: Noggin binders on small-molecule microarray, primary screen, biochemical, 635/667 nm fluorescence (AID 1095); conditions: 635 nm fluorescence, higher = more signal;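 also: score merges 667 nm feature fluorescence with signal to noise over triplicate slides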
# [19] = target: Neurogenic locus notch homolog protein 3 (Homo sapiens) (UniProt Q9UM47); test: NOTCH3 binders on small-molecule microarray, primary screen, biochemical, 635/667 nm fluorescence (AID 1096); conditions: NOTCH3 binding, 635 nm fluorescence, higher = more signal
# [20] = small-molecule microarray binders of probe aEGFR, primary screen, biochemical, biotinylated probe, 635/667 nm fluorescence (AID 1097); conditions: higher = more signal;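 also: probe is a biotinylated anti-EGFR antibody binding compounds printed on slides; score combines fluorescence near 667 nm and signal to noise of each spot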
# Sequence of Neurogenic locus notch homolog protein 3 (Homo sapiens) (Q9UM47 whole entry, looked up): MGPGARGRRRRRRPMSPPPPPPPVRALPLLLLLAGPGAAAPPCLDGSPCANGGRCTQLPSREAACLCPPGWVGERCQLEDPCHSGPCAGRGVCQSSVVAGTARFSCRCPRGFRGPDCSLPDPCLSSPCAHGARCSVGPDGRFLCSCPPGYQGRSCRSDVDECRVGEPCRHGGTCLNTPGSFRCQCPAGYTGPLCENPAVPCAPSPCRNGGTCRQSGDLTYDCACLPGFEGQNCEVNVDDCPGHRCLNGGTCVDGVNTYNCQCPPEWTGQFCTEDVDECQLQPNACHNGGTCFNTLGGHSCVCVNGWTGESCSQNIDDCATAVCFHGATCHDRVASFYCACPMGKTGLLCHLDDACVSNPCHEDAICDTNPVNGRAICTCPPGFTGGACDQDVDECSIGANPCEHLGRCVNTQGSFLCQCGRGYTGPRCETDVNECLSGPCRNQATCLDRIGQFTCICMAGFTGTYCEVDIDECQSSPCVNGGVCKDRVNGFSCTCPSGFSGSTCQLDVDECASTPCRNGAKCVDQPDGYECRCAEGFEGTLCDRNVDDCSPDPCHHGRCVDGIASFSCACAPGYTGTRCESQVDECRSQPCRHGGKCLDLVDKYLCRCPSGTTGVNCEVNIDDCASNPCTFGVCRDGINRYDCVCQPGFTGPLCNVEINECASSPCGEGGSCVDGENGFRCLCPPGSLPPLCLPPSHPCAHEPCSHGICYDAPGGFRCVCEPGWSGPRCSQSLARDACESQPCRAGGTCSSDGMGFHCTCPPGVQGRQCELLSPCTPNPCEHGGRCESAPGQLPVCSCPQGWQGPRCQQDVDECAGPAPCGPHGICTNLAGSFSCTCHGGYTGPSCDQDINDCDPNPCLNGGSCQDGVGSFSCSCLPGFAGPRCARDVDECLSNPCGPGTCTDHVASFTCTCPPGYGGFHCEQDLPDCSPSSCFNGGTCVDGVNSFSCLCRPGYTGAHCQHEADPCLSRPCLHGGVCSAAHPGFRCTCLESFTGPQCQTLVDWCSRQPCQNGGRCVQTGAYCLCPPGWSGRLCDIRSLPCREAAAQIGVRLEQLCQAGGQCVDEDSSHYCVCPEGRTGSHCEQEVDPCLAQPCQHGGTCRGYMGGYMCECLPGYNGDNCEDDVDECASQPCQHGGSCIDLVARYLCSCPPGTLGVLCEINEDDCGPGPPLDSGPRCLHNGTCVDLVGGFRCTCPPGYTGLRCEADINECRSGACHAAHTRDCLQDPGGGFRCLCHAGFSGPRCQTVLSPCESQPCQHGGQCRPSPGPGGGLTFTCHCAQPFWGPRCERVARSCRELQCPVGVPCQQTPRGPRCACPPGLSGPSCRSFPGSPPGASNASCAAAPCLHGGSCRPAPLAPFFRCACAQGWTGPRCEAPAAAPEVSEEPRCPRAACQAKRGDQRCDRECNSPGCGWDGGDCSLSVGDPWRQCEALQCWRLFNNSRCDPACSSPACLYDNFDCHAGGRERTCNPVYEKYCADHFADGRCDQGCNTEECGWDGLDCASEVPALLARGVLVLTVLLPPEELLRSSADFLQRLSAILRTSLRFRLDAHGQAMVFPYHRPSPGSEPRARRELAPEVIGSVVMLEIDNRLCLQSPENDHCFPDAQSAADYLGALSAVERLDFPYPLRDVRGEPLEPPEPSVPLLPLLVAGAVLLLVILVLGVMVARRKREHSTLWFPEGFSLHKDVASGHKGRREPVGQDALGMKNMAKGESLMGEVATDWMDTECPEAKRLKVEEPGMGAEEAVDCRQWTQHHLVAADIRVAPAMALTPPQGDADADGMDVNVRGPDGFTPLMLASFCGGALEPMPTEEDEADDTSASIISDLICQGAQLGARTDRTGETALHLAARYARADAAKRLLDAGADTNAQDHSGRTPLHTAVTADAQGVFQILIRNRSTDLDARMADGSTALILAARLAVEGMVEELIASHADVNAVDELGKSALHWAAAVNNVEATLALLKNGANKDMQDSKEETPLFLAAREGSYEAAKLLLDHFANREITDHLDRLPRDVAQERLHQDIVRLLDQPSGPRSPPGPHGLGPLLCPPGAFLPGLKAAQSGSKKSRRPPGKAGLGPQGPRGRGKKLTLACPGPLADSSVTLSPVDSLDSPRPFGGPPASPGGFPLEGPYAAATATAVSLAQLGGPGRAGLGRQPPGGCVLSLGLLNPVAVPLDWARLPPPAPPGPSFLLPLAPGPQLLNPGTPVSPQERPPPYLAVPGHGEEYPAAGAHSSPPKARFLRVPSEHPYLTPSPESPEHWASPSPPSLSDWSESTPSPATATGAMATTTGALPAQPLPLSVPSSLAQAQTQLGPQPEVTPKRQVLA
# Sequence of Torsin-1A-interacting protein 2 (Homo sapiens) (Q8NFQ8 whole entry, looked up): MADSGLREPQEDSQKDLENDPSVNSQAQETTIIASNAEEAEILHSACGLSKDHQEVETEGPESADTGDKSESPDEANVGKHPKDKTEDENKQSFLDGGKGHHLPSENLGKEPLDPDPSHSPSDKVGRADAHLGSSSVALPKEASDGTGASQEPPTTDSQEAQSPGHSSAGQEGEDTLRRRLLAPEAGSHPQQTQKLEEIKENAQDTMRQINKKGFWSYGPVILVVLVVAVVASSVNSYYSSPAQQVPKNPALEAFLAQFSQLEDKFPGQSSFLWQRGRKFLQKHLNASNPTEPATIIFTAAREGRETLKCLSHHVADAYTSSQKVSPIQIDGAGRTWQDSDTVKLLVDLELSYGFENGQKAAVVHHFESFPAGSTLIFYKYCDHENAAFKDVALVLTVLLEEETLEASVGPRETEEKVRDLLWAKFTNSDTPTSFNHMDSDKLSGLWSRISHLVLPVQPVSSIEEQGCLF
# Sequence of Pro-neuregulin-1, membrane-bound isoform (Homo sapiens) (Q02297 whole entry, looked up, the tested form may be a part, canonical isoform): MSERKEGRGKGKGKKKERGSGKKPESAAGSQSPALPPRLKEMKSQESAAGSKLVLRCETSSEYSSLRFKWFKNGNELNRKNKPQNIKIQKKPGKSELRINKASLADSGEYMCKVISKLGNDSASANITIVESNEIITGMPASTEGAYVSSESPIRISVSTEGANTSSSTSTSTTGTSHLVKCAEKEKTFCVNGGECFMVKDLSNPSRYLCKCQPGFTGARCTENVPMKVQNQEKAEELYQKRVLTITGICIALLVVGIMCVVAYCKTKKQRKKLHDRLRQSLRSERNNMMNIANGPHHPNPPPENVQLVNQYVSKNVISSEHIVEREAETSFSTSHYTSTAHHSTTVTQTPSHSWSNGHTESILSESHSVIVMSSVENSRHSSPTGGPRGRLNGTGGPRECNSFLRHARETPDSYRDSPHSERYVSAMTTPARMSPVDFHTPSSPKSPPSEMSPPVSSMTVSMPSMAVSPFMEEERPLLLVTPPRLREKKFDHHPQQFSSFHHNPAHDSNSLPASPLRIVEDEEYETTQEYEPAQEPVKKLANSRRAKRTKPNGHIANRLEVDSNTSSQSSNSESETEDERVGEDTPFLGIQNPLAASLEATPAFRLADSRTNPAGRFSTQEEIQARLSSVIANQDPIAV
structure (smiles),measurement,setting,value
C[C@@H]1ON(c2ccc(C(=O)OC(C)(C)C)cc2)[C@H](c2ccc(O)cc2)[C@H]1C(=O)N1C(=O)OC[C@H]1Cc1ccccc1,composite z-score,[1],-0.521
same,composite z-score,[2],0.707
same,composite z-score,[3],-0.109
same,composite z-score,[4],0.8
same,composite z-score,[5],1.37
same,composite z-score,[6],0.803
same,composite z-score,[7],1.05
same,z-score,[8],0.0087 (inactive)
same,composite z-score,[9],0.236
same,composite z-score,[10],-0.0645
same,composite z-score,[11],1.56
same,z-score,[12],0.465 (inactive)
same,z-score,[13],-0.29 (inactive)
same,z-score,[14],1.84 (inactive)
same,composite z-score,[15],1.24
same,z-score,[16],-0.63 (inactive)
same,composite z-score,[17],-0.146
same,composite z-score,[18],0.525
same,composite z-score,[19],1.12
same,composite z-score,[20],-0.0333
O=C1OCC=C[C@H]2OC34C=CCN(Cn5nnc6ccccc65)C(=O)[C@H]3N(CCCO)C(=O)[C@@H]4[C@@H]12 (stereo not given in full),composite z-score,[1],0.466
same,composite z-score,[2],-0.772
same,composite z-score,[3],-0.0015
same,composite z-score,[4],0.0131
same,composite z-score,[5],-1.04
same,composite z-score,[6],1.09
same,composite z-score,[7],1.54
same,z-score,[8],0.67 (inactive)
same,composite z-score,[9],-0.772
same,composite z-score,[10],-0.0618
same,composite z-score,[11],-0.169
same,z-score,[12],0.465 (inactive)
same,z-score,[13],-0.883 (inactive)
same,z-score,[14],-0.437 (inactive)
same,composite z-score,[15],0.433
same,z-score,[16],1.93 (inactive)
same,composite z-score,[17],-0.217
same,composite z-score,[18],-0.2
same,composite z-score,[19],-0.579
same,composite z-score,[20],-0.356
CCOc1cc(C(O)C2C=CC3C(=O)N(C)C(=O)C3N2Nc2ccccc2)ccc1O (stereo not given),composite z-score,[1],-0.329
same,composite z-score,[2],0.101
same,composite z-score,[3],0.0827
same,composite z-score,[4],0.305
same,composite z-score,[5],1.46
same,composite z-score,[6],1.78
same,composite z-score,[7],1.49
same,z-score,[8],0.55 (inactive)
same,composite z-score,[9],0.472
same,composite z-score,[10],0.24
same,composite z-score,[11],1.13
same,z-score,[12],0.921 (inactive)
same,z-score,[13],1.23 (inactive)
same,z-score,[14],1.97 (inactive)
same,composite z-score,[15],1.84
same,z-score,[16],-0.0866 (inactive)
same,composite z-score,[17],0.0258
same,composite z-score,[18],-0.386
same,composite z-score,[19],0.679
same,composite z-score,[20],0.0439
NCCCCCCNC(=O)[C@@H]1C[C@@H]2C(=O)N[C@@H](CCCCN)C(=O)N2[C@@H]1c1cccc(OCCO)c1,composite z-score,[1],1.06
same,composite z-score,[2],1.81
same,composite z-score,[3],0.221
same,composite z-score,[4],-0.127
same,composite z-score,[5],0.303
same,composite z-score,[6],2.53
same,composite z-score,[7],1.2
same,z-score,[8],3.25 (inactive)
same,composite z-score,[9],-0.175
same,composite z-score,[10],0.704
same,composite z-score,[11],1.28
same,z-score,[12],0.825 (inactive)
same,z-score,[13],0.962 (inactive)
same,z-score,[14],0.487 (inactive)
same,composite z-score,[15],2.14
same,z-score,[16],0.398 (inactive)
same,composite z-score,[17],0.885
same,composite z-score,[18],0.763
same,composite z-score,[19],0.362
same,composite z-score,[20],0.393
COCCOC(=O)N1C(=O)[C@@]2(c3cc(C#Cc4ccc(OC)cc4)ccc31)[C@H](c1ccccc1OCCO)N1[C@H](c3ccccc3)[C@H](c3ccccc3)OC(=O)[C@H]1[C@@H]2C(=O)N1CCCCCCC1,composite z-score,[1],3.55
same,composite z-score,[2],1.2
same,composite z-score,[3],0.903
same,composite z-score,[4],0.573
same,composite z-score,[5],1.3
same,composite z-score,[6],1.7
same,composite z-score,[7],0.961
same,z-score,[8],-0.633 (inactive)
same,composite z-score,[9],3.39
same,composite z-score,[10],1.47
same,composite z-score,[11],1.27
same,z-score,[12],-1.44 (inactive)
same,z-score,[13],0.423 (inactive)
same,z-score,[14],3.91 (inactive)
same,composite z-score,[15],3.85
same,z-score,[16],1.53 (inactive)
same,composite z-score,[17],1.71
same,composite z-score,[18],1.97
same,composite z-score,[19],0.841
same,composite z-score,[20],1.17
COC(=O)[C@@]1(Cc2ccccc2)[C@H]2c3cc(C(=O)N(C)C)n(CCc4ccc(O)c(OC)c4)c3C[C@H]2CN1C(=O)c1ccccc1,composite z-score,[1],0.514
same,composite z-score,[2],0.283
same,composite z-score,[3],0.356
same,composite z-score,[4],0.557
same,composite z-score,[5],0.749
same,composite z-score,[6],0.258
same,composite z-score,[7],0.781
same,z-score,[8],0.96 (inactive)
same,composite z-score,[9],1.34
same,composite z-score,[10],2.09
same,composite z-score,[11],-0.26
same,z-score,[12],0.031 (inactive)
same,z-score,[13],-0.0531 (inactive)
same,z-score,[14],0.409 (inactive)
same,composite z-score,[15],0.47
same,z-score,[16],-0.452 (inactive)
same,composite z-score,[17],0.425
same,composite z-score,[18],0.374
same,composite z-score,[19],0.489
same,composite z-score,[20],0.992
CCCC[C@@H](O)C1=C(COc2ccccc2)C[C@H]2C(=O)N(C)C(=O)[C@H]2[C@H]1CO,composite z-score,[1],-0.417
same,composite z-score,[2],-0.33
same,composite z-score,[3],-0.128
same,composite z-score,[4],-0.167
same,composite z-score,[5],-0.23
same,composite z-score,[6],-0.665
same,composite z-score,[7],-0.609
same,z-score,[8],-1.64 (inactive)
same,composite z-score,[9],-0.346
same,composite z-score,[10],-0.261
same,composite z-score,[11],0.129
same,z-score,[12],-2.42 (inactive)
same,z-score,[13],-1.79 (inactive)
same,z-score,[14],-0.561 (inactive)
same,composite z-score,[15],-0.988
same,z-score,[16],1.31 (inactive)
same,composite z-score,[17],-0.247
same,composite z-score,[18],0.273
same,composite z-score,[19],-0.242
same,composite z-score,[20],-0.225
O=C1O[C@@H](c2ccccc2)[C@@H](c2ccccc2)N2[C@@H](c3ccc(O)cc3)[C@]3(C(=O)Nc4ccc(C#CC5=CCCCC5)cc43)[C@@H](C(=O)NC[C@H](O)c3ccccc3)[C@H]12,composite z-score,[1],0.135
same,composite z-score,[2],1.76
same,composite z-score,[3],-0.0181
same,composite z-score,[4],0.508
same,composite z-score,[5],1.52
same,composite z-score,[6],1.2
same,composite z-score,[7],1.35
same,z-score,[8],0.754 (inactive)
same,composite z-score,[9],0.398
same,composite z-score,[10],0.251
same,composite z-score,[11],1.54
same,z-score,[12],1.31 (inactive)
same,z-score,[13],0.18 (inactive)
same,z-score,[14],2.89 (inactive)
same,composite z-score,[15],2.55
same,z-score,[16],1.24 (inactive)
same,composite z-score,[17],-0.0916
same,composite z-score,[18],1.22
same,composite z-score,[19],1.07
same,composite z-score,[20],0.12
Cc1ccc(S[C@]2(C(=O)O)CC(=O)N(Cc3ccccc3Cl)[C@@H]2c2ccc(CO)cc2I)cc1,composite z-score,[1],0.655
same,composite z-score,[2],0.39
same,composite z-score,[3],0.234
same,composite z-score,[4],0.107
same,composite z-score,[5],-0.442
same,composite z-score,[6],-0.0683
same,composite z-score,[7],1.09
same,z-score,[8],0.11 (inactive)
same,composite z-score,[9],0.415
same,composite z-score,[10],-0.624
same,composite z-score,[11],0.765
same,z-score,[12],-0.923 (inactive)
same,z-score,[13],-1.71 (inactive)
same,z-score,[14],1.21 (inactive)
same,composite z-score,[15],0.198
same,z-score,[16],-0.852 (inactive)
same,composite z-score,[17],-0.131
same,composite z-score,[18],-0.678
same,composite z-score,[19],-0.162
same,composite z-score,[20],0.519
